CtBP-E1A blk – blocks the CtBP interaction with E1A; AlphaScreen GST-E1A/His-CtBP binding, 1536-well; active compounds read low; activity change, % (no concentration beside the values); 340,000 compounds, 0.49% hits; AID 651724; in the data active = activity change below about -65%; inconclusive = mostly about -30% to -63%
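Homogeneous bead-based format: GST-tagged E1A captured on glutathione donor beads, His-tagged CtBP on nickel acceptor beads; compounds precede bead addition by 2 h at 37 °C.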
DT40 TDP1 no CPT – qHTS for Inhibitors of human tyrosyl-DNA phosphodiesterase 1 (TDP1): qHTS in cells in absence of CPT. Potency, µM (doses to about 46.2 µM), actives largely listed as inhibitors. DT40 Tdp1-/- hTDP1 cells, no CPT, ATP luminescence, 48 h. 420,000 compounds, 15% hits. AID 686978, 2013; note: nearly all actives have a fitted effect of over 55% in size
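DT40 Tdp1-/-;hTDP1 cells, no CPT (DMSO vehicle only), 400 cells/well; compounds pin-transferred; ≥48 hr, 37 °C; CellTiter-Glo 30 min RT dark, luminescence read.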
IL1B secr inh – inhibitors of inflammasome signaling (IL-1 beta secretion). 360,000 compounds, 4.7% hits. activity change, % at 57.5 µM. THP-1 LPS/ATP IL-1B secretion, AlphaLISA, 16 h; active compounds read low; in the data active = activity change below about -50%; inconclusive = mostly about -30% to -49%
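THP-1 cells pretreated 1 hr with compounds (up to 57.5 uM final), then stimulated with LPS (250 ng/mL final) plus ATP (1.25 mM final); secreted IL-1B measured by AlphaLISA after 16 hr, decreased signal indicating inhibition.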
DT40 TDP1 CPT – growth inhibition of DT40 Tdp1-/-;hTDP1 cells with camptothecin (screen for TDP1 inhibitors); 420,000 compounds, 12% hits; chicken DT40 Tdp1-/-;hTDP1 cells + 20 nM CPT, ATP luminescence, 48 h; Potency, µM (top dose mostly 46.2 µM), most hits filed as inhibitors; note: nearly all actives have a fitted effect of over 55% in size
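Chicken DT40 Tdp1-/- cells stably complemented with human TDP1 were seeded at 400 cells/well in medium containing 20 nM camptothecin, exposed to pin-transferred compounds, and grown at 37 °C for at least 48 hr. Viability was read as ATP luminescence.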
Six1-Eya2 blk – Six1/Eya2 interaction inhibition | AlphaScreen GST-Six1/His-Eya2 binding, biochemical; active compounds read low | 360,000 compounds, 0.56% hits | activity change, % (test concentration not listed); in the data active = activity change below about -65%; inconclusive = mostly about -30% to -63%
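Compounds are tested against tagged Six1 and Eya2 proteins bridged by glutathione donor and nickel acceptor beads; after a one-hour incubation at 37 °C without light, AlphaScreen emission is recorded.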
TDP1 block – TDP1 (human) enzyme inhibition. Q9NUW8. recombinant TDP1, AlphaScreen DNA substrate cleavage. Potency, µM (top dose mostly 130 µM), hits mostly inhibitors. 350,000 compounds, 0.28% hits. AID 485290; note: nearly all actives have a fitted effect of over 40% in size
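Compounds were preincubated with Tdp1 (1 nM final) for 15 min at room temperature before substrate (15 nM final) started a 5 min reaction; beads (10 ug/ml final) were then added for 10 min before AlphaScreen detection.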
Hits are given with their value; – = inactive; ? = inconclusive; · = no result given. In the library only some 18% were active in any assay of this set; here they are far more common. Unless noted, calls come from the whole dose curve; as a rule, active = well fitted curve in the direction sought with a large enough effect; inconclusive = small, poorly fitted or top-dose-only effect, or another doubt; inactive = no such curve, though single readings can be large; an effect the other way counts as inactive or inconclusive.

SMILES	CtBP-E1A blk	DT40 TDP1 no CPT	IL1B secr inh	DT40 TDP1 CPT	Six1-Eya2 blk	TDP1 block
C/C(=N\NC(=O)c1nnn(-c2nonc2N)c1-c1cccs1)c1ccncc1	·	–	–	–	–	–
Cc1ccc(NC(=O)c2ccc([N+](=O)[O-])o2)cc1S(=O)(=O)N1CCOCC1	–	4.61µM	-94.2	5.17µM	–	–
Cc1nc2nc(N)nn2c(C)c1C/C=C/c1ccccc1	–	–	–	–	–	–
CC1=C(C(=O)OCc2ccc3c(c2)OCO3)C(c2ccccc2OCc2ccccc2)NC(=O)N1 (stereo unspecified)	–	26µM	-50	?	–	–
CC(C)[N+](C)(CCOC(=O)C1c2ccccc2Oc2ccccc21)C(C)C	–	–	?	–	–	–
O=C(N/N=C/c1cccs1)c1ccccn1	–	–	–	–	–	–
COc1ccc(C)cc1N(C(=O)c1cccc(F)c1)c1nc2ccccc2s1	–	–	–	–	–	–
O=C(NC(=S)NNC(=O)c1cccs1)c1ccccc1	–	15µM	–	?	–	–
Cc1nnc(SCc2ccc(Cl)cc2)nc1/C=C/N(C)C	·	?	–	?	–	–
Nc1nc2ccccc2n1C(=O)CCc1ccccc1	–	18µM	–	?	–	–
COc1ccc(OC)c(S(=O)(=O)NCCc2csc(-c3cccnc3)n2)c1	–	–	–	–	–	·
O=C(CCCC(=O)NN=Cc1ccccc1Cl)NN=Cc1ccccc1Cl	–	16µM	–	16µM	–	·
Cc1cc(C)cc(NC(=O)[C@H]2O[C@@H]3OC(C)(C)O[C@@H]3[C@H]3OC(C)(C)O[C@H]32)c1	·	?	·	–	·	–
COc1cccc(/C=N/NC(=O)CCn2c3ccccc3c3ccccc32)c1	–	–	–	?	–	–
COC(=O)/C=C/COc1ccccc1[N+](=O)[O-]	·	13µM	–	9.2µM	–	–
COc1cc2nc(CN(C)Cc3nc4ccccc4c(=O)[nH]3)[nH]c(=O)c2cc1OC	-66	13µM	–	13µM	-66	–
Cc1cc(C)c(NC(=O)Cn2ncc3ccccc32)c(C)c1	–	–	–	–	–	·
Cc1ccc(C)c(N=C2CCCN2Cc2ccccc2)c1C#N	–	16µM	–	?	–	–
N#Cc1cn(CCCOc2ccccc2)c2ccccc12	–	23µM	–	9.2µM	–	–
CSc1ccc(N2CCN(CCCNC(=O)Nc3ccccc3F)CC2)cc1	–	?	–	?	–	–
CCc1cccc(NC(=O)CSc2nc3ccccc3nc2N2CCCCC2)c1	·	16.4µM	·	11.6µM	·	–
CCCCNC(=S)NNC(=O)c1csc(C)c1C	–	?	–	?	–	–
Cc1cc(=O)c2ccccc2n1CC(=O)NCc1ccccc1	–	?	–	18.4µM	–	–
COC(=O)c1cccc(Nc2ncnc3sccc23)c1	–	?	–	20.6µM	–	–
COc1ccc(/C=C2\SC(N3CCCCC3)=NC2=O)cc1OC	–	21µM	–	–	–	·
CCCn1nnc(NC(=S)NC(=O)c2ccc(-c3ccc(Br)cc3)o2)n1	–	?	–	?	–	–
Cc1ccc(Nc2nnc(-c3ccc(N4CCOCC4)c([N+](=O)[O-])c3)c3ccccc23)cc1	–	10.3µM	–	11.6µM	–	–
N#Cc1cccc(-n2c(-c3ccccc3)nnc2-c2ccccc2)c1C#N	–	?	?	?	–	–
CC1=C(n2nnc([N+](=O)[O-])n2)C(c2cccnc2)C(C#N)=C(N)O1 (stereo unspecified)	–	?	?	9.2µM	–	–
Cc1ccc(C(NC(=O)c2ccccc2)C(Cl)(Cl)Cl)cc1 (stereo unspecified)	–	20.6µM	–	14.6µM	–	–

Assay outcomes (PubChem BioAssay)
